The panel holds about 83,000 compounds, 20% with a hit somewhere; the sample as a whole holds those more often.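 Compound tested at a single concentration for 48 hours in 96-well plates; a percent growth value below 10 was scored as active.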 Values without a mark were called inactive. Calls of active or inactive are those of the source.
Assays:
Experiment in all cases: NCI-60 one-dose screen, 48 h (100 = growth as untreated, 0 = no growth, -100 = all killed)
Settings in all cases: 10 µM unless noted
[1] = test system: T-47D breast
[2] = test system: BT-549 breast
[3] = test system: MDA-MB-435 melanoma
[4] = test system: SW-620 colon
[5] = test system: MCF7 breast
[6] = test system: HCT-116 colon
[7] = test system: HCC-2998 colon
[8] = test system: KM12 colon

| SMILES | growth [1] | growth [2] | growth [3] | growth [4] | growth [5] | growth [6] | growth [7] | growth [8] |
| --- | --- | --- | --- | --- | --- | --- | --- | --- |
| C[C@]12CC[C@@H]3c4cc(OC(F)F)c(O)cc4CC[C@H]3[C@@H]1CC[C@@H]2OS(N)(=O)=O | 47% | 67.7% | 0.824% (active) | 31.2% | 24.2% | 29.8% | 47.5% | 18.9% |
| CC/C=C1/C(=O)C=C[C@@H]1C/C=C\CCCC(=O)O | 71.8% | 76.5% | 54.1% | 43.5% | 19.8% | 35.5% | 95.1% | 63.4% |
| CNC(=O)NCC1OC(n2cnc3c(NC(=O)Nc4ccccc4)ncnc32)C(O[Si](C)(C)C(C)(C)C)C1CC(=O)N(C)OC (stereo not drawn) | -34% (active) | 25.5% | 7.75% (active) | 23.7% | 3.29% (active) | 16.8% | -13.4% (active) | 17.2% |
| N#Cc1c(N)nc2c(C#N)c(NC(=O)c3ccccc3)nn2c1-c1ccccc1 | 68.2% | 97.6% | 96.7% | 103% | 75.8% | 92.7% | 103% | 95.7% |
| O=C(Nc1ccc(Cl)cc1)Nc1ccc(Cl)c(C(F)(F)F)c1 | -5.38% (active) | 14.4% | -5.12% (active) | 5.74% (active) | 9.91% (active) | 2.77% (active) | -34.8% (active) | 3% (active) |
| O=C1/C(=C2/C=Nc3ccccc32)N(O)c2ccccc21 | 19.5% | 78.1% | -95.3% (active) | 75.4% | 40.3% | 49.8% | 113% | 73.1% |
| Cc1cc(=O)[nH]c(N=Nc2c(O)[nH]c3ccccc23)n1 | 105% | 99.3% | 114% | 110% | 93.2% | 104% | 107% | 108% |
| C=CCOC1=CC(=O)c2ccccc2C1=O | 54.2% | 95.4% | -67.5% (active) | 33.2% | -2.95% (active) | 8.07% (active) | 98% | 87.8% |
| CCCCCCCCCCCCCCCCCCOc1ccc(CC(=O)OCC[N+]2(C)CCCC2)cc1 | 95.5% | 123% | 100% | 95% | 90.9% | 92% | 104% | 101% |
| O=C(NCCCNc1cc(-c2cn(-c3ccccc3)nc2-c2cccc(O)c2)ccn1)c1ccccc1 | -13.8% (active) | 10.3% | -10.5% (active) | -32.4% (active) | 23% | 24.8% | -26.1% (active) | 20.2% |
| COc1ccc2c(c1)[nH]c(=O)c1c3cccnc3cn21 | 60.2% | 45.6% | -6.86% (active) | 20% | 20.5% | 15.2% | 21.5% | 14.5% |
| CSc1n(Cc2ccc3ccccc3c2)c(C)c[n+]1Cc1ccc2ccccc2c1 | 0.45% (active) | -23.4% (active) | -66.2% (active) | 0.772% (active) | -62.8% (active) | -0.907% (active) | -91.1% (active) | -82.5% (active) |
| Cc1c2c(c(C)c3c1oc1cc(O)ccc13)C(=O)N(CCN1CCCCC1)C2=O | 91.1% | 97.7% | 93.3% | 67.8% | 90.3% | 67.4% | 93.6% | 83.9% |
| Cc1ccccc1NC(=O)N/C(N)=N/c1nc(C)c(C)s1 | 36.2% | 66.3% | -46.9% (active) | 25% | 21.4% | 21.7% | 22.1% | 35% |
| O=c1c2c3c(sc2nc(N/N=C/c2ccc(Br)cc2)n1Cc1ccccc1)CCCC3 | 87.5% | 93.6% | 83.4% | 83.8% | 58.3% | 67.4% | 37.3% | 81.9% |
| O=[N+]([O-])c1ccc(N2c3ccncc3Sc3ccncc32)cc1 | 97.4% | 114% | 112% | 103% | 101% | 91.6% | 110% | 93.5% |

— PubChem BioAssay (NCI)
